# Bioassay records from PubChem BioAssay.
# The list is not random: actives were taken first. Their share in the collection is about 1.8%.
# PAD4 FP inh = human PAD4 inhibitors, primary screen, biochemical, fluorescence polarization, 1536-well format. AID 485272, 2010. Protein-arginine deiminase type-4 (Homo sapiens), Q9UM07. 330,000 compounds, 0.41% hits. inhibition, % at 6.36 µM. recombinant PAD4, RCA probe fluorescence polarization;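 active = percent inhibition above a cutoff equal to the mean of all tested compounds plus 3 SD, cut at about 15% in these data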;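 also: 0% = PAD4 with RCA probe and DMSO and 100% = probe without PAD4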
# GSTO1 counter = inhibitors of recombinant GSTO1, primary screen, counter-screen for RBBP9 inhibitor project, biochemical, fluorescence polarization | activity-based probe fluorescence polarization | Glutathione S-transferase omega-1 (Homo sapiens), P78417 | inhibition, % at 5.96 µM | 300,000 compounds, 1.1% hits;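 active = inhibition above the campaign mean inhibition plus 3 SD, cut at about 35% in these data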;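 also: 0% = GSTO1-1 with DMSO and 100% = wells lacking GSTO1-1 enzyme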
# LYPLA1 counter = LYPLA1 inhibitors, primary screen, counter-screen for PME1 inhibitor project, biochemical, fluorescence polarization, FP-Rh probe ABPP | Acyl-protein thioesterase 1 (Homo sapiens), O75608 | recombinant LYPLA1 | inhibition, % at 5.9 µM | 320,000 compounds, 0.16% hits | AID 2174, 2009;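 active = inhibition above the mean of all tested compounds plus 3 SD, set per campaign, cut at about 14% in these data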;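 also: inhibitors block serine hydrolase probe labeling of LYPLA1 so polarization falls; 0% = enzyme with DMSO and 100% = wells lacking LYPLA1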
# PME-1 inh = PME-1 inhibitors via competitive probe labeling, primary screen, biochemical, fluorescence polarization, FP-Rh probe, HTS; Protein phosphatase methylesterase 1 (Homo sapiens), Q9Y570; 320,000 compounds, 0.53% hits; recombinant PME-1; inhibition, % at 5.9 µM;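 active = inhibition above the campaign mean of all compounds plus 3 SD, cut at about 26% in these data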;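 also: competitive labeling of PME-1 active site by serine hydrolase directed probe; 0% = PME-1 with DMSO and 100% = wells lacking PME-1 enzyme; inhibitors block probe labeling so polarization falls and inhibition rises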
# Target sequence (Q9Y570 whole entry, looked up): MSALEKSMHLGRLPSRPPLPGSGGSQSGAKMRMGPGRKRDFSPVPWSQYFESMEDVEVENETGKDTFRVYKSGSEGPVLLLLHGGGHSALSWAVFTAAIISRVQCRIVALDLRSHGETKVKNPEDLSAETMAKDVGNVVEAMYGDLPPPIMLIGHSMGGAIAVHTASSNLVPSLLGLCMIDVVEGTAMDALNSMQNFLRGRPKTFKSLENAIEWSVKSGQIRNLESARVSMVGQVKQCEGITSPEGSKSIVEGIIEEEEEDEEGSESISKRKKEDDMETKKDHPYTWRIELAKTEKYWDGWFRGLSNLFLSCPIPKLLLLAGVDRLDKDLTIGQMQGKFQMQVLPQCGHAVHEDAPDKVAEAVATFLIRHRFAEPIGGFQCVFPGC
# Fam108B inh = mouse Fam108B serine hydrolase inhibitors, primary screen, counter-screen for RBBP9 inhibitor project, biochemical, fluorescence polarization. recombinant Fam108B, FP-Rh probe fluorescence polarization. AID 1947, 2009. inhibition, % at 9.51 µM. 300,000 compounds, 0.33% hits;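 active = inhibition above the screen mean inhibition plus 3 SD, computed separately per campaign, cut at about 18% in these data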;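 also: inhibitors lower polarization as less probe binds the enzyme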
# LYPLA2 counter = LYPLA2 inhibitors, primary screen, counter-screen for PME1 inhibitor project, biochemical, fluorescence polarization, FP-Rh probe ABPP | Acyl-protein thioesterase 2 (Homo sapiens), O95372 | 320,000 compounds, 0.38% hits | recombinant LYPLA2 | AID 2177, 2009 | inhibition, % at 5.9 µM;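 active = inhibition above the screen-wide mean plus 3 SD, limit set per campaign, cut at about 26% in these data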;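 also: 0% = LYPLA2 with DMSO and 100% = wells lacking LYPLA2 enzyme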
# GSTO1 inh conf = GSTO1 inhibitor hit confirmation, counter-screen for RBBP9 inhibitor project, biochemical, fluorescence polarization, triplicate; inhibition, % at 5.96 µM; 2,400 compounds, 54% hits; AID 2176, 2009; recombinant GSTO1, probe fluorescence polarization; shares compounds with GSTO1 counter;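 active = inhibition above the primary screen's cutoff, its mean inhibition plus 3 SD, cut at about 35% in these data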;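 also: loss of polarization as inhibitors block binding of rhodamine sulfonate ester activity probe; 0% = GSTO1 with DMSO and 100% = wells lacking GSTO1 enzyme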
# GSTO1 recomb ABPP = inhibitors of purified human GSTO1, late-stage follow-up, biochemical, gel ABPP, SE-Rh probe, percent inhibition; shares compounds with GSTO1 counter; inhibition, % at 1 µM; AID 463110, 2010; 130 compounds, 30% hits; recombinant GSTO1, gel ABPP SE-Rh probe fluorescence;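 active = inhibition of the enzyme GSTO1 above about 75%, limit read from the data; inactive = inhibition below that limit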
# * hit, by the source's call; · = not tested or not shown.
SMILES,PAD4 FP inh,GSTO1 counter,LYPLA1 counter,PME-1 inh,Fam108B inh,LYPLA2 counter,GSTO1 inh conf,others
O=c1[nH]c(=S)[nH]c(O)c1N=Nc1ccc(S(=O)(=O)N2CCc3ccccc32)cc1,-9,-10,-1,36*,10,-5,·,
COc1cc2c(cc1O)C[C@H]1NCCc3cc4c(c-2c31)OCO4,2,55*,-4,-5,9,-6,21,
O=C(Nc1nccs1)C(Cl)(Cl)Cl,-8,1,7,-5,6,7,·,
O=C(Cc1ccccc1)OCC(=O)c1ccc(F)cc1,1,·,·,·,·,·,·,
Cc1cc(NC(=O)CCl)nn1C,1,85*,1,1,1,2,86*,
Cc1ccc(C2(O)CCN3CCCCC32)cc1 (configuration not stated),-5,-5,1,-1,-2,3,·,
Cc1nc(Cl)sc1C(=O)Nc1ccc2ccccc2c1,2,55*,-7,-12,-3,-3,54*,
Cc1ccc(S(=O)(=O)N2CC2(C)CCl)cc1 (configuration not stated),-4,44*,2,-3,-3,-1,67*,GSTO1 recomb ABPP=11
CC(C)OC(=O)c1c(N)n(CC2CCCO2)c2nc3ccccc3nc12 (configuration not stated),-16,45*,0,-3,-1,-3,5,
COCCCn1c(N)c(C(=O)NCCC(C)C)c2nc3ccccc3nc21,-10,39*,-6,7,2,-9,64*,
C[C@]12CC[C@H]3[C@@H](CCC4=CC(=O)CC[C@@]43O)[C@@H]1CCC2=O,-1,2,-1,-6,-7,6,·,
CCOc1cccc(CNCCc2c(C)[nH]c3ccc(OC(F)(F)F)cc23)c1O,-5,9,1,24,1,-5,·,
COc1cccc(N2C(=O)NC(=O)/C(=C/c3ccc([N+](=O)[O-])s3)C2=O)c1,-7,44*,-3,3,9,-6,36*,
COCC(C)OC(=O)c1c(N)n(Cc2ccco2)c2nc3ccccc3nc12 (configuration not stated),-11,59*,-3,-1,-1,1,18,
c1ccc2c3c(ccc2c1)OCC1CONC31 (configuration not stated),-9,5,-5,4,-6,-8,·,
COP(=O)(OC)C(NC(=O)/C=C/c1ccccc1)C(Cl)(Cl)Cl (configuration not stated),-5,39*,2,2,1,-2,69*,
COC(=O)C(O)(c1c(C)[nH]n(-c2ccccc2)c1=O)C(F)(F)F (configuration not stated),4,50*,2,1,2,9,52*,
Nc1c(C(=O)OCC2CCCO2)c2nc3ccccc3nc2n1Cc1cccs1 (configuration not stated),-9,39*,-1,12,0,-8,5,
COC(=O)C1=C(c2cccc3c2S(=O)(=O)c2ccccc2-3)C[C@@H]2CC[C@H]1N2C(=O)N1CCc2cc(OC)c(OC)cc2C1,1,·,-4,2,·,-11,·,
O=C(CN1CC=C(c2ccccc2)CC1)Nc1cc(Cl)ccc1Cl,0,0,-3,9,-5,-2,·,
Cn1cc(NC(=O)CCl)cn1,-2,80*,-1,-8,1,-1,89*,
CC1(C)CC(=O)C(C2(O)C(=O)NC(=O)NC2=O)=C(O)C1,3,68*,1,-1,2,-7,60*,
COc1ccccc1OP(=O)(Nc1cccnc1)Oc1ccccc1OC,-2,-2,2,6,-3,5,·,
